{
  "source": "PubChem BioAssay (NCATS)",
  "note": "Records with an inconclusive call do not appear. The source made the active and inactive calls. The call rests on the fitted dose curve; in most records, active means well fitted inhibition curve with a large enough effect; inconclusive means small, poorly fitted or top-dose-only effect; inactive means no such curve, though single readings can be large or run the other way. Potency means the concentration at half of the fitted maximal effect.",
  "data": [
    {"assay": "BET inhibitor-based combinations targeting novel dependencies in MECOM-rearranged (r) AML: MV-4-11 cell line (AID 2202233); further: nearly all actives have a fitted effect of over 45% in size;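 on viability, % of control: plate controls were DMSO for no effect and blank wells for full effect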", "conditions": "MV-4-11 AML viability, CellTiter-Glo luminescence, 48 h; series mostly up to 46 µM; viability, % of control: at the top concentration", "outline": "(§1)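 Normalized to DMSO and empty-well controls, the luminescence data from CellTiter-Glo after 48 hr drug exposure were fitted across 11 concentrations. Reported metrics are area under the dose-response curve and its Z-transformed form.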", "values": [
      {"smiles": "Cc1ccc(C(N)=O)cc1Nc1nccc(-c2cn(C(C)C)c3cnccc23)n1", "Potency": "0.0833 µM (active)"},
      {"smiles": "O=C1CCC[C@@H]2[C@H]3CCC[N+]4([O-])CCC[C@@H](CN12)[C@@H]34", "note": "(some centres not stated)", "viability, % of control": "124% (inactive)"},
      {"smiles": "CS(=O)(=O)CCNCc1ccc(-c2ccc3ncnc(Nc4ccc(OCc5cccc(F)c5)c(Cl)c4)c3c2)o1", "Potency": "18.6 µM (active)"},
      {"smiles": "CCS(=O)(=O)c1cccc(-c2cc(C(=O)NC3CCN(C)CC3)c(C)c3[nH]c4ncc(C)cc4c23)c1", "Potency": "0.0934 µM (active)"},
      {"smiles": "FC(F)(F)c1ccc(Nc2nc(-c3c(C(F)(F)F)nc4ccccn34)cs2)cc1", "Potency": "0.417 µM (active)"},
      {"smiles": "CCn1nc(C2CCN(C(=O)CCO)CC2)nc1-c1cnc(N)c(-c2nnc(C(C)(C)C)o2)n1", "Potency": "5.9 µM (active)"},
      {"smiles": "Cc1nn(Cc2ccccc2Cl)c(C)c1CN(C)CC(O)COc1ccc(Cl)cc1", "note": "(configuration not stated)", "Potency": "20.9 µM (active)"},
      {"smiles": "CC1(C)[C@@H](O)CC[C@]2(C)[C@H]3C(=O)C=C4[C@@H]5C[C@@](C)(C(=O)O)CC[C@]5(C)CC[C@@]4(C)[C@]3(C)CC[C@@H]12", "viability, % of control": "82.1% (inactive)"},
      {"smiles": "Cc1[nH]c2ccc(F)cc2c1-c1nc2c3cccnc3c3ncccc3c2[nH]1", "Potency": "0.605 µM (active)"},
      {"smiles": "COCCOc1ccc2c(c1)ncn2-c1ccc2cccc(N3CCC(N)CC3)c2n1", "Potency": "0.0186 µM (active)"},
      {"smiles": "COc1ccc(Cl)c(Nc2ncnc3cc(OCC4CCN(C)CC4)c(OC)cc23)c1", "Potency": "5.9 µM (active)"},
      {"smiles": "Fc1ccc(-c2nc(-c3ccccc3F)[nH]c2-c2ccncc2)cc1", "viability, % of control": "46% (inactive)"},
      {"smiles": "CC(C)(O)CC(=O)NCCn1ccc2ncnc(Nc3ccc(Oc4cccc(C(F)(F)F)c4)c(Cl)c3)c21", "Potency": "13.2 µM (active)"},
      {"smiles": "COc1cc2c(Oc3ccc4[nH]c(C)cc4c3F)ncnc2cc1OCCCN1CCCC1", "Potency": "18.6 µM (active)"},
      {"smiles": "Cc1cnc(Nc2ccc(F)cc2Cl)nc1-c1c[nH]c(C(=O)N[C@H](CO)c2cccc(Cl)c2)c1", "Potency": "20.9 µM (active)"},
      {"smiles": "CC1=C[C@@H]2[C@@H]([C@@H](O)C[C@@]3(C)[C@H]2C[C@@H](C)[C@]3(O)C(=O)CO)[C@@]2(C)Cc3cnn(-c4ccccc4)c3C=C12", "Potency": "18.6 µM (active)"},
      {"smiles": "Cc1ccc(Nc2nccc(N(C)c3ccc4c(C)n(C)nc4c3)n2)cc1S(N)(=O)=O", "Potency": "5.25 µM (active)"},
      {"smiles": "Clc1ccc(C2(c3ccc(-c4cn[nH]c4)cc3)CCNCC2)cc1", "Potency": "4.17 µM (active)"},
      {"smiles": "Cc1ccc(NC(=O)Nc2cc(C(F)(F)F)ccc2F)cc1Nc1ccc2c(c1)NC(=O)/C2=C\\c1ccc[nH]1", "Potency": "16.6 µM (active)"},
      {"smiles": "O=C(Nc1ccc(OC(F)(F)F)cc1)c1sccc1NCc1ccnc2ccccc12", "Potency": "6.61 µM (active)"},
      {"smiles": "C=C1C[C@@]2(O)O[C@@]3(C[C@H]2C(C)C)[C@@H](C)CC[C@@H]13", "viability, % of control": "108% (inactive)"},
      {"smiles": "O=C(Nc1ccc(-c2ccnc(Nc3ccc(N4CCOCC4)cc3)n2)cc1)C1CCCN1", "note": "(configuration not stated)", "Potency": "2.35 µM (active)"},
      {"smiles": "Cc1[nH]c(/C=C2\\C(=O)Nc3ccc(F)cc32)c(C)c1C(=O)NCCN1CCCC1", "Potency": "0.0323 µM (active)"},
      {"smiles": "COc1cc(N2CCC(N3CCN(C)CC3)CC2)ccc1Nc1ncc(Cl)c(Nc2ccccc2P(C)(C)=O)n1", "Potency": "0.0186 µM (active)"},
      {"smiles": "CC(C)[C@@H](CS(=O)(=O)C(C)C)N1C(=O)[C@@](C)(CC(=O)O)C[C@H](c2cccc(Cl)c2)[C@H]1c1ccc(Cl)cc1", "Potency": "1.86 µM (active)"},
      {"smiles": "CC(C)(O)c1cc2nc(-c3cnc(N)nc3)nc(N3CCOCC3)c2s1", "Potency": "1.32 µM (active)"}
    ]},
    {"assay": "BET inhibitor-based combinations targeting novel dependencies in MECOM-rearranged (r) AML: HNT-34 cell line (AID 2202234); further: nearly all actives have a fitted effect of over 35% in size;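 on viability (% of control): plate controls were vehicle wells for no effect and cell-free wells for full effect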", "conditions": "HNT-34 AML viability, CellTiter-Glo luminescence, 48 h; series mostly up to 46 µM; viability (% of control): at the top concentration", "outline": "as §1", "values": [
      {"smiles": "Cc1ccc(C(N)=O)cc1Nc1nccc(-c2cn(C(C)C)c3cnccc23)n1", "Potency": "2.95 µM (active)"},
      {"smiles": "O=C1CCC[C@@H]2[C@H]3CCC[N+]4([O-])CCC[C@@H](CN12)[C@@H]34", "note": "(some centres not stated)", "viability (% of control)": "99.7% (inactive)"},
      {"smiles": "CS(=O)(=O)CCNCc1ccc(-c2ccc3ncnc(Nc4ccc(OCc5cccc(F)c5)c(Cl)c4)c3c2)o1", "Potency": "3.72 µM (active)"},
      {"smiles": "CCS(=O)(=O)c1cccc(-c2cc(C(=O)NC3CCN(C)CC3)c(C)c3[nH]c4ncc(C)cc4c23)c1", "Potency": "0.235 µM (active)"},
      {"smiles": "FC(F)(F)c1ccc(Nc2nc(-c3c(C(F)(F)F)nc4ccccn34)cs2)cc1", "Potency": "0.332 µM (active)"},
      {"smiles": "CCn1nc(C2CCN(C(=O)CCO)CC2)nc1-c1cnc(N)c(-c2nnc(C(C)(C)C)o2)n1", "Potency": "16.6 µM (active)"},
      {"smiles": "Cc1nn(Cc2ccccc2Cl)c(C)c1CN(C)CC(O)COc1ccc(Cl)cc1", "note": "(configuration not stated)", "Potency": "20.9 µM (active)"},
      {"smiles": "CC1(C)[C@@H](O)CC[C@]2(C)[C@H]3C(=O)C=C4[C@@H]5C[C@@](C)(C(=O)O)CC[C@]5(C)CC[C@@]4(C)[C@]3(C)CC[C@@H]12", "viability (% of control)": "84.7% (inactive)"},
      {"smiles": "Cc1[nH]c2ccc(F)cc2c1-c1nc2c3cccnc3c3ncccc3c2[nH]1", "Potency": "0.679 µM (active)"},
      {"smiles": "COCCOc1ccc2c(c1)ncn2-c1ccc2cccc(N3CCC(N)CC3)c2n1", "Potency": "7.42 µM (active)"},
      {"smiles": "COc1ccc(Cl)c(Nc2ncnc3cc(OCC4CCN(C)CC4)c(OC)cc23)c1", "Potency": "0.742 µM (active)"},
      {"smiles": "Fc1ccc(-c2nc(-c3ccccc3F)[nH]c2-c2ccncc2)cc1", "viability (% of control)": "79.8% (inactive)"},
      {"smiles": "CC(C)(O)CC(=O)NCCn1ccc2ncnc(Nc3ccc(Oc4cccc(C(F)(F)F)c4)c(Cl)c3)c21", "Potency": "14.8 µM (active)"},
      {"smiles": "COc1cc2c(Oc3ccc4[nH]c(C)cc4c3F)ncnc2cc1OCCCN1CCCC1", "Potency": "11.8 µM (active)"},
      {"smiles": "Cc1cnc(Nc2ccc(F)cc2Cl)nc1-c1c[nH]c(C(=O)N[C@H](CO)c2cccc(Cl)c2)c1", "Potency": "18.6 µM (active)"},
      {"smiles": "CC1=C[C@@H]2[C@@H]([C@@H](O)C[C@@]3(C)[C@H]2C[C@@H](C)[C@]3(O)C(=O)CO)[C@@]2(C)Cc3cnn(-c4ccccc4)c3C=C12", "Potency": "18.6 µM (active)"},
      {"smiles": "Cc1ccc(Nc2nccc(N(C)c3ccc4c(C)n(C)nc4c3)n2)cc1S(N)(=O)=O", "Potency": "6.61 µM (active)"},
      {"smiles": "Clc1ccc(C2(c3ccc(-c4cn[nH]c4)cc3)CCNCC2)cc1", "Potency": "5.25 µM (active)"},
      {"smiles": "Cc1ccc(NC(=O)Nc2cc(C(F)(F)F)ccc2F)cc1Nc1ccc2c(c1)NC(=O)/C2=C\\c1ccc[nH]1", "Potency": "26.3 µM (active)"},
      {"smiles": "O=C(Nc1ccc(OC(F)(F)F)cc1)c1sccc1NCc1ccnc2ccccc12", "Potency": "10.5 µM (active)"},
      {"smiles": "C=C1C[C@@]2(O)O[C@@]3(C[C@H]2C(C)C)[C@@H](C)CC[C@@H]13", "viability (% of control)": "94.9% (inactive)"},
      {"smiles": "O=C(Nc1ccc(-c2ccnc(Nc3ccc(N4CCOCC4)cc3)n2)cc1)C1CCCN1", "note": "(configuration not stated)", "Potency": "5.9 µM (active)"},
      {"smiles": "Cc1[nH]c(/C=C2\\C(=O)Nc3ccc(F)cc32)c(C)c1C(=O)NCCN1CCCC1", "Potency": "3.62 µM (active)"},
      {"smiles": "COc1cc(N2CCC(N3CCN(C)CC3)CC2)ccc1Nc1ncc(Cl)c(Nc2ccccc2P(C)(C)=O)n1", "Potency": "0.934 µM (active)"},
      {"smiles": "CC(C)[C@@H](CS(=O)(=O)C(C)C)N1C(=O)[C@@](C)(CC(=O)O)C[C@H](c2cccc(Cl)c2)[C@H]1c1ccc(Cl)cc1", "Potency": "1.66 µM (active)"},
      {"smiles": "CC(C)(O)c1cc2nc(-c3cnc(N)nc3)nc(N3CCOCC3)c2s1", "Potency": "1.86 µM (active)"}
    ]}
  ]
}
